In PubChem BioAssay (NCATS):
Inconclusive results are not listed. Activity calls are given as the source filed them. Unless noted, calls come from the whole dose curve; as a rule, active = well fitted curve in the direction sought with a large enough effect; inconclusive = small, poorly fitted or top-dose-only effect, or another doubt; inactive = no such curve, though single readings can be large; an effect the other way counts as inactive or inconclusive.

Assays:
[1] = qHTS for differential inhibitors of proliferation of Plasmodium falciparum line HB3 (AID 1886); conditions: Potency: Plasmodium falciparum HB3 proliferation inhibition; series mostly up to 28.7 µM;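 note: parasites grown with compound for 72 h before SYBR Green readout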; note: potency is the fitted concentration of half-maximal effect
[2] = biological target: ATP-dependent DNA helicase Q1 (Homo sapiens) (UniProt P46063); assay: qHTS Validation Assay for Inhibitors of RecQ-Like Dna Helicase 1 (RECQ1) (AID 2353); conditions: recombinant RECQ1 helicase DNA unwinding assay; series mostly up to 25.6 µM
How it was run: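 50 nM RECQ1T1 preincubated 15 min with compound in Tris pH 8.0 buffer with MgCl2, DTT, Tween-20 and 2.5 ug/ml poly(dI-dC); started with 200 nM TAMRA/BHQ-2 forked duplex and 2 mM ATP. Unwinding read as fluorescence (525/598 nm), two reads 2 h apart.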

[3] = Cytometric Cell-Based qHTS for Inhibitors of the mTORC1 Signaling Pathway in MEF (Tsc2-/-, p53-/-) Cells (AID 2660); conditions: mTORC1 pathway cytometry; series mostly up to 38.3 µM;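 note: percent of cells above a phospho-rpS6 to PI ratio cutoff in each well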
How it was run: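 Tsc2-/-, p53-/- MEFs (empty vector) exposed to compound 24 h at 37 C, fixed, stained with Alexa-488 anti-phospho-rpS6 Ser235/236 and propidium iodide. Acumen laser scanning; phospho-S6/PI ratio thresholded against 7.5 nM rapamycin, reported as % positive cells.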

[4] = High Content Imaging Cell-Based qHTS for Inhibitors of the mTORC1 Signaling Pathway in MEF (Tsc2-/-, p53-/-) Cells (AID 2666); conditions: series mostly up to 38.3 µM;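 note: percent of cells scored positive for phospho-rpS6 Ser235/236 immunostaining by imaging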
How it was run: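 Read-out: % positive cells per well, with thresholds from highest- and lowest-signal wells, based on phospho-rpS6 (Ser235/236) intensity normalized to Hoechst nuclear stain. Cells: Tsc2-/-, p53-/- MEFs carrying empty vector; compound 24 hrs, 37 degree Celsius.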

[5] = High Content Imaging Cell-Based qHTS for Inhibitors of the mTORC1 Signaling Pathway in MEF Cells (AID 2667); conditions: series mostly up to 38.3 µM;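 note: Tsc2-/- p53-/- MEFs stably re-expressing wild-type Tsc2 exposed 24 h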
How it was run: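 MEF (Tsc2-/-, p53-/-, WT Tsc2 re-expressed); cpd 24 h, 37 °C; PFA fix; Alexa-488 anti-p-rpS6 Ser235/236, PI, Hoechst; IN Cell imaging; Hoechst/Alexa-488 intensity ratio; % active cells, thresholds set from rapamycin and DMSO wells.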

[6] = Cytometry Cell-Based qHTS for Inhibitors of the mTORC1 Signaling Pathway in MEF cells (AID 2668); conditions: mTORC1 pathway readout; series mostly up to 38.3 µM; note: potency is the fitted concentration of half-maximal effect
How it was run: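 MEFs (Tsc2-/-, p53-/- stably expressing WT Tsc2) treated 24 h at 37 degree Celsius, fixed, stained with Alexa-488 anti-phospho-rpS6 Ser235/236 and propidium iodide; Acumen laser scanning. Reported as % positive cells, phospho-S6 normalized to PI.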

[7] = qHTS Assay for Identification of Small Molecule Inducers of Hypoxia Response (AID 2120; active = well fitted curve in the direction sought with a large enough effect in the signal ratio, with a control signal flat, not every such curve was filed as active; the % refers to the signal ratio); conditions: hypoxia response reporter cells, beta-lactamase ratio readout; series mostly up to 104 µM
How it was run: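 HRE-beta-lactamase reporter in CellSensor HRE-bla ME-180 cells, 2500 cells/well in Opti-MEM with 0.5% dialyzed FBS; compounds tested as titration series, 17 h at 37 degrees C. CCF4 substrate 2.5 h at room temperature; AC50 from 460/530 nm ratio.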

[8] = biological target: Ferritin light chain (Equus caballus) (UniProt P02791); assay: qHTS Validation Assay for Identification of Novel General Anesthetics (AID 2323); conditions: horse apoferritin, anesthetic-site fluorescent probe displacement; series mostly up to 76.9 µM
How it was run: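 Horse-spleen apoferritin (10 uM) in PBS with 50% saturated 1-aminoanthracene; compounds pin-transferred, 10 min at room temperature. Fluorescence read at 380/535 nm, normalized to free 1-AMA and 1-AMA/apoferritin values; four-parameter Hill fit.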

[9] = biological target: RecQ-like DNA helicase BLM (Homo sapiens) (UniProt P54132); assay: qHTS Validation Assay for Inhibitors of Bloom's syndrome helicase (BLM) (AID 2364); conditions: BLM helicase DNA unwinding, fluorescence, in vitro; series mostly up to 57.1 µM
How it was run: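 BLM 50 nM in 25 mM Tris-HCl pH 8.0, 5 mM NaCl, 2 mM MgCl2, 1 mM DTT, 0.01% Tween-20, 2.5 ug/ml poly(dI-dC); 15 min cpd preinc, RT. Start: 200 nM forked DNA + 2 mM ATP (final). TAMRA read, 2 reads 2 h apart.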

Measured: Potency

RecQ-like DNA helicase BLM (Homo sapiens), sequence (P54132 whole entry, looked up): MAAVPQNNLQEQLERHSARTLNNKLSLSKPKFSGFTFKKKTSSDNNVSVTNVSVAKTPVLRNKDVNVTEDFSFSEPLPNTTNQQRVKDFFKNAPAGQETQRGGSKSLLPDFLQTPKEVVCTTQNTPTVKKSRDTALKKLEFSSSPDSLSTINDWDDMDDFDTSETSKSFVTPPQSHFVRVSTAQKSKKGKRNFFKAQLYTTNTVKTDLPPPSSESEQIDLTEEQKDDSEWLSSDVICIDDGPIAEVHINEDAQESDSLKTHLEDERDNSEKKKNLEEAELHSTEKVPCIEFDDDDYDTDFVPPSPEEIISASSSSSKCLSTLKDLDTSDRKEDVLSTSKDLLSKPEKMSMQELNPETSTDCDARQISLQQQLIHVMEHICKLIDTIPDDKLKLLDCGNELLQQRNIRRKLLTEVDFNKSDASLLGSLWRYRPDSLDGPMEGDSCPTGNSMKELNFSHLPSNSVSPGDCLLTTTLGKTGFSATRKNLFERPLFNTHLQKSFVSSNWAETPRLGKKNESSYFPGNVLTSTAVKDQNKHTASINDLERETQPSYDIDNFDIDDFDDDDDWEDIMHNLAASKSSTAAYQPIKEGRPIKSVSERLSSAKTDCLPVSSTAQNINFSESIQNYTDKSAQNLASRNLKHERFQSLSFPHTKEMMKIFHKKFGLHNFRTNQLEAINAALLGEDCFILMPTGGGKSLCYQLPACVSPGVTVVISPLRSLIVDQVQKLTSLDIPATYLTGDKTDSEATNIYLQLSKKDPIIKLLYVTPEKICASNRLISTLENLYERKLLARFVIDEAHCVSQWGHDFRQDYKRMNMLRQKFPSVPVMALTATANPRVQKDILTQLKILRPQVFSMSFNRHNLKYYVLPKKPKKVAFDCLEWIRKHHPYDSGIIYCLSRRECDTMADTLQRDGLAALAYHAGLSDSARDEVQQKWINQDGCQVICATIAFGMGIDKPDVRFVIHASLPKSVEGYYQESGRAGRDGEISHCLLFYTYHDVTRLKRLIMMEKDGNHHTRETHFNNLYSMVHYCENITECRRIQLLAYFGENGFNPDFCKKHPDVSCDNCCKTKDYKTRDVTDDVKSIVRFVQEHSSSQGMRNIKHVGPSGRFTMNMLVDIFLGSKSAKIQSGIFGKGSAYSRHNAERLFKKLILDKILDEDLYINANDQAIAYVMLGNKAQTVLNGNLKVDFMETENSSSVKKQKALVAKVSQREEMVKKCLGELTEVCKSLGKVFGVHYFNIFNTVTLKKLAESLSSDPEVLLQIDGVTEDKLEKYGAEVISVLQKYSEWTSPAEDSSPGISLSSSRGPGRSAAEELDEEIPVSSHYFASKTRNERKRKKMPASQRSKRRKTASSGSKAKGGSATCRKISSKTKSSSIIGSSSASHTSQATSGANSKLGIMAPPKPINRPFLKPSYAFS
ATP-dependent DNA helicase Q1 (Homo sapiens), sequence (P46063 whole entry, looked up): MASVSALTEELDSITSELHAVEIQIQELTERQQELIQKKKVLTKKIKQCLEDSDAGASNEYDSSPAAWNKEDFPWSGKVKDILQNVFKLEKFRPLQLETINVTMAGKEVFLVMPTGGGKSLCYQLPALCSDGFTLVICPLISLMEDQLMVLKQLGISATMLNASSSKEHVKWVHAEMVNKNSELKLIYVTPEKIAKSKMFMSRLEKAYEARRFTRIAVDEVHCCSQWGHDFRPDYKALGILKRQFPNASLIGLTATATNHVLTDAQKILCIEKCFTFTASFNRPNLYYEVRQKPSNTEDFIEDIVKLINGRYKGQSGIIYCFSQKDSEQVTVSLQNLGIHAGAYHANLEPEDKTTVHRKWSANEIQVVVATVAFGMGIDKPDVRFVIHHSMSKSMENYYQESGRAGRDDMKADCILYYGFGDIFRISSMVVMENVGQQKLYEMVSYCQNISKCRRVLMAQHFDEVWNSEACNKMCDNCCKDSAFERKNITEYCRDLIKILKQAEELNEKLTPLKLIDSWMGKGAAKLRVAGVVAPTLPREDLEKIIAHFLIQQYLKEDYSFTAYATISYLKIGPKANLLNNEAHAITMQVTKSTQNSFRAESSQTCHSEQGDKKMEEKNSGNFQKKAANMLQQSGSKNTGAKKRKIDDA
Ferritin light chain (Equus caballus), sequence (P02791 2-175 limits assumed): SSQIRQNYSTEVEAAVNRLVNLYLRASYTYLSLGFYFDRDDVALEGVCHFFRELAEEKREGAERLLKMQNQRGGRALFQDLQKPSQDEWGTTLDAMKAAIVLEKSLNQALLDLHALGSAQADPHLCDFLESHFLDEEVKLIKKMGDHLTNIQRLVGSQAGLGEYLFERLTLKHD

COCCOC(=O)C1=C(C)NC(C)=C(C(=O)OC(C)C)C1c1cccc([N+](=O)[O-])c1 (configuration not stated)
active: [1] 8.91 µM
inactive: [2] | [3] | [4] | [5] | [6]

COc1cc2c(cc1OC)-c1cc(=Nc3c(C)cc(C)cc3C)n(C)c(=O)n1CC2
active: [1] 3.55 µM
inactive: [2] | [3] | [4] | [5] | [6]

CCCCOCCOCCOCc1cc2c(cc1CCC)OCO2
inactive: [7]

COC(=O)[C@H]1[C@H]2C[C@@H]3c4[nH]c5cc(OC)ccc5c4CCN3C[C@H]2C[C@@H](OC(=O)c2cc(OC)c(OC)c(OC)c2)[C@@H]1OC
active: [1] 1.26 µM
inactive: [3] | [4]

O=C(O)CN(CCN(CC(=O)O)CC(=O)O)CCN(CC(=O)O)CC(=O)O
inactive: [1] | [2] | [3] | [6]

Nc1c2c(nc3ccccc13)CCCC2O (configuration not stated)
not listed: [7] | [8] | [9]
inactive: all other assays above

CCCN(CCC)CCc1cccc2c1CC(=O)N2
inactive: [1] | [2] | [3] | [5] | [6]

c1cc(CN2CCCCC2)cc(OCCCNc2nc3ccccc3s2)c1
inactive: [3] | [4]
active: [1] 11.2 µM | [6] 16.5 µM

Cc1ccc(/C(=C\CN2CCCC2)c2ccccn2)cc1
inactive: [8] | [2] | [3] | [5] | [6]

NC(=O)c1cn(Cc2c(F)cccc2F)nn1
inactive: [3]

CN(C)[C@@H]1C(=O)C(C(N)=O)=C(O)[C@@]2(O)C(=O)C3=C(O)c4c(O)ccc(Cl)c4[C@@H](O)[C@H]3C[C@@H]12
inactive: [3] | [6]

CCCCCCCC/C=C\CCCCCCCC(=O)NCc1ccc(O)c(OC)c1
inactive: [3] | [4]

CN1C[C@H](C(=O)N[C@]2(C)O[C@@]3(O)[C@@H]4CCCN4C(=O)[C@H](Cc4ccccc4)N3C2=O)C[C@@H]2c3cccc4[nH]cc(c34)C[C@H]21
inactive: [3] | [4] | [5] | [6]

C[N+](C)(C)CCCCCCCCCC[N+](C)(C)C
inactive: [9] | [3] | [4] | [6]

CN1C(=O)CC[C@H]1c1cccnc1
inactive: [3] | [4] | [6]

Cc1nc2ccccn2c(=O)c1CCN1CCC(C(=O)c2ccc(F)cc2)CC1
inactive: [8] | [9] | [3] | [4] | [5]

Cc1scc2c1N(C(=O)CN1CCN(C)CC1)c1ccccc1NC2=O
not listed: [1] | [7] | [8]
inactive: all other assays above

NC1=NCC2c3ccccc3Cc3ccccc3N12 (configuration not stated)
inactive: [3] | [4] | [5] | [6]

C[C@]12CC[C@@H]3c4ccc(O)cc4C[C@@H](CCCCCCCCCS(=O)CCCC(F)(F)C(F)(F)F)[C@H]3[C@@H]1CC[C@@H]2O (some centres not stated)
inactive: [3] | [4] | [5] | [6]

CN(C(=O)CCCOc1ccc2[nH]c(=O)ccc2c1)C1CCCCC1
inactive: [2] | [3] | [4] | [5]

C[C@@H](O)[C@H]1C(=O)N2C(C(=O)O)=C(SCCN=CN)C[C@H]12
inactive: [3] | [4] | [5] | [6]

CNCCCN1c2ccccc2CCc2ccccc21
inactive: [2] | [9] | [3] | [4]
